High-throughput results from PubChem.
MOR-DOR ag-1 = OPRM1-OPRD1 heterodimerization agonism; P35372+P41143; cells, luminescence; activation, % at 9.3 µM; 340,000 tested, 0.3% active; AID 504326;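 also: 0% = vehicle-treated cells and 100% = reference agonist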
HTR5A ag = activates human HTR5A in OPRM1-OPRD1 agonist counter-screen; P47898; HTR5A agonist assay, luminescence, cell-based; activation, % at 9.3 µM; 340,000 tested, 0.61% active; AID 504692; in the data active = activation mostly above about 9.5%, no sharp cut-off; inactive = mostly below about 7.6%;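 also: 0% = cells with vehicle only and 100% = reference agonist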
Target sequence (P47898 whole entry, looked up): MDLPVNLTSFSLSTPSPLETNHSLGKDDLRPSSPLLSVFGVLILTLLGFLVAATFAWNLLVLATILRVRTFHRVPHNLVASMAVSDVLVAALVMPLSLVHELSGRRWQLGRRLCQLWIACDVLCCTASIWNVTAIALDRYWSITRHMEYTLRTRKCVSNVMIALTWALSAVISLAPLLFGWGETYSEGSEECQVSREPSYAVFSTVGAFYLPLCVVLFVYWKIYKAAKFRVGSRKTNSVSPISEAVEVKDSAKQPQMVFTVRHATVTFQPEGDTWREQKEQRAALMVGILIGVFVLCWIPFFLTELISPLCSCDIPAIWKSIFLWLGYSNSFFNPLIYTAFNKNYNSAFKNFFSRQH
MOR-DOR inv ag-1 = inverse agonist of human OPRM1-OPRD1 heterodimerization; P35372+P41143; cell-based MOR-DOR heterodimer luminescence, inverse agonism; inhibition, % at 9.3 µM; 340,000 tested, 0.21% active; AID 504357; in the data active = inhibition above about 22%, passing the limit was not always enough;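 also: 0% = cells with DMSO and 100% = wells without cells with DMSO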
HTR5A inv ctr = HTR5A inverse agonism, opioid heterodimer counter-screen | P47898 | 340,000 tested, 0.083% active | HTR5A cell line, luminescence | inhibition, % at 9.3 µM; in the data active = inhibition mostly above about 23%, no sharp cut-off; inactive = mostly below about 18%;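 also: 0% = cells with DMSO and 100% = no-cell wells with DMSO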
MOR-DOR inv ag-2 = inverse agonist of OPRM1-OPRD1 heterodimerization in HTR5A counter-screen; shares compounds with HTR5A inv ctr; inhibition, % at 9.3 µM; AID 504912; U2OS counter-screen cells, complementation luminescence; 190 tested, under 10 active; call rule not given here;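 also: 0% = cells with DMSO and 100% = wells without cells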
HTR5A inv confrm = HTR5A (human) inverse agonism, confirmation; shares compounds with HTR5A inv ctr; HTR5A-expressing cells, luminescence; inhibition, % at 9.3 µM; 190 tested, under 10 active; AID 504916; call rule not given here;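 also: 0% = cells with DMSO and 100% = no cells with DMSO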
MOR-DOR ag-2 = promotes OPRM1-OPRD1 heterodimerization in HTR5A counter-screen; shares compounds with HTR5A ag; 800 tested, 13% active; U2OS counter-screen cells, complementation luminescence, 3 h; activation, % at 9.3 µM
HTR5A ag conf = HTR5A (human) agonism, confirmation. activation, % at 9.3 µM. AID 504915. 800 tested, 17% active. HTR5A agonist cell assay, luminescence. shares compounds with HTR5A ag; in the data active = activation above about 17%;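 also: 0% = cells with vehicle only and 100% = full reference agonist response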
* marks the source's active call; other numbers are inactive results; i = inactive; . = no result given. Compounds with a hit are over-represented: about 1.1% of the library has one in this group of screens. Rule as the data show it, unless noted: active = activation above about 18%; inactive = the rest.

SMILES	MOR-DOR ag-1	HTR5A ag	MOR-DOR inv ag-1	HTR5A inv ctr	MOR-DOR ag-2	HTR5A ag conf	others
CC(=O)N1CCN(c2nnc(-c3ccccc3)c3ccccc23)CC1	-1.0	1.3	4.8	-5.2	.	.
CCCCOc1ccc(C(=O)N/C(=C\c2cccc([N+](=O)[O-])c2)C(=O)OC(C)C)cc1	4.7	16.1*	-21.0	7.8	0.9	1.9
Brc1ccc(-c2nnc(-c3ccccc3Br)o2)cc1	2.8	7.5	-16.1	39.6*	.	.	MOR-DOR inv ag-2=-49.1;HTR5A inv confrm=-7.2
CCn1c(N2CCN(S(=O)(=O)c3ccc(OC)cc3)CC2)nc2ccccc21	-0.9	18.1*	4.4	-68.6	2.5	37.1*
Cc1ccc(C)c(C(=O)OCC(=O)N(C)c2ccccc2)c1	-3.0	12.4	15.8	-35.1	.	.
Oc1c(C(c2ccccn2)N2CCCCC2)cc(Cl)c2cccnc12 (stereo not given)	8.6	-9.8	-42.6	28.9*	.	.	MOR-DOR inv ag-2=6.3;HTR5A inv confrm=5.1
O=C(CC(O)(c1ccccc1)c1ccccc1)Nc1ccccn1	-0.6	3.8	3.0	-14.7	.	.
COc1ccc(NS(=O)(=O)c2cccc(C(=O)N3CCN(Cc4cc(OC)ccc4OC)CC3)c2)cc1	0.3	14.6*	-1.7	-15.6	135.3*	-4.8
Cc1cccc(NC(=O)c2cc(-c3cc(C)c(C)cc3O)n[nH]2)c1	4.0	-2.0	-19.3	7.4	.	.
CC1CCCCC12NC(=O)N(CC(=O)Nc1nccs1)C2=O (stereo not given)	-3.1	-0.1	16.4	0.4	.	.
CS(=O)(=O)C1=C(O)C(=O)N(CCCC(=O)O)C1c1ccccc1F (stereo not given)	-0.1	16.5*	0.7	-43.0	0.3	7.2
CCCCCC(C)NC(=S)NC(=O)c1cc(S(=O)(=O)N2CCOCC2)ccc1C (stereo not given)	-1.2	14.6*	6.2	-23.3	1.4	8.7
COc1ccc(OC)c2sc(N(CCN(C)C)C(=O)/C=C/c3cccs3)nc12	5.9	7.6	-29.5	-28.5	.	.
CC1(C)CC(=O)N(c2cccc(C(F)(F)F)c2)C(=O)C1	-0.8	-1.2	3.5	4.6	.	.
O=[N+]([O-])c1ccc(N/N=C/c2ccc(O)c(O)c2O)c(S(=O)(=O)N2CCOCC2)c1	-0.6	-10.2	3.6	26.7*	.	.	MOR-DOR inv ag-2=7.8;HTR5A inv confrm=5.1
O=C(OCCC12CC3CC(CC(C3)C1)C2)c1ccc(NCc2cc(O)ccc2O)cc1	2.9	15.2*	-13.9	-58.2	5.5	5.6
CC(C)OC(=O)C1OC1(C)c1ccccc1 (stereo not given)	-1.9	6.0	9.6	-23.2	.	.
COc1cc(NCCCn2ccc(NC(=O)OCc3ccccc3)nc2=O)cc(OC)c1OC	0.4	1.1	-1.9	-4.2	.	.
COc1cccc(CNCc2ccccc2Br)c1OC	-0.2	-6.1	0.9	35.8*	.	.	MOR-DOR inv ag-2=-47.9;HTR5A inv confrm=18.7
COc1ccc(C(=O)NC2CCCCCC2)cc1S(=O)(=O)N1CCCC1	-2.4	-4.3	11.5	10.7	.	.
COc1ccc(OC)c(NC(=O)C(C)N2c3cccc4cccc(c34)S2(=O)=O)c1 (stereo not given)	-1.6	1.7	8.8	-4.6	.	.
CC(=O)N/C(=C\c1ccccc1)C(=O)OCC(=O)Nc1cc(S(=O)(=O)N(C)C)ccc1C	-2.1	4.1	11.6	-3.1	.	.
O=C(NCCS(=O)(=O)N1CCN(Cc2ccccc2)CC1)c1ccc(F)cc1	-1.4	0.2	9.2	-0.7	.	.
O=C(O)c1cc(S(=O)(=O)NCCOc2ccccc2)ccc1Cl	-1.8	1.2	7.1	-3.0	.	.
Cc1ccc(N(C(=O)Cc2cccs2)C(C(=O)NC2CCCCC2)c2ccccn2)cc1C (stereo not given)	4.0	15.4*	-19.1	3.0	30.4*	18.6*
SMILES	MOR-DOR ag-1	HTR5A ag	MOR-DOR inv ag-1	HTR5A inv ctr	MOR-DOR ag-2	HTR5A ag conf	others
O=C1C=CC(=C(c2ccc(O)cc2)c2ccc(O)cc2)C=C1	-5.1	-14.7	19.1	41.9*	.	.	MOR-DOR inv ag-2=i;HTR5A inv confrm=-10.4
O=C(CC12CCC(CC1)C2)NCc1ccc2c(c1)OCO2	1.6	1.8	-8.4	27.5*	.	.	MOR-DOR inv ag-2=i;HTR5A inv confrm=6.4
COc1cccc(-n2nc(C(N)=O)c(O)cc2=O)c1	-2.4	1.9	13.7	-5.4	.	.
CCOc1ccccc1N(CC(=O)NCCSc1ccccn1)S(=O)(=O)c1ccccc1	-1.2	25.4*	8.1	-72.1	125.8*	-3.3
c1ccc(Cc2nnc(-c3ccccc3)o2)cc1	16.1	16.2*	-86.6	-46.8	5.2	0.7
COc1ccc(N=Cc2cc(Cc3ccccc3Cl)cc([N+](=O)[O-])c2O)cc1OC	0.6	3.9	-2.9	-10.1	.	.
Cc1ccc(NC(=S)N/N=C2\CC(C)(C)Oc3ccc(O)cc32)cc1	0.3	-7.0	-2.4	18.7	.	.
N#CCCN(/N=C/c1cccnc1)C1=NS(=O)(=O)c2ccccc21	-1.7	0.3	10.6	34.3*	.	.	MOR-DOR inv ag-2=-301.9;HTR5A inv confrm=5.1
O=C(Nc1cccc(S(=O)(=O)NC2=NCCC2)c1)c1ccc(=O)[nH]c1	-1.9	-4.3	7.7	11.9	.	.
Cc1nc(-c2ccc(C#N)cc2)cs1	0.7	15.1*	-3.6	-13.0	13.5	3.7
COC(=O)c1ccc(Cn2cc(Cl)cn2)cc1	-1.8	23.9*	10.7	-64.2	3.0	1.2
O=C(NCc1ccc2c(c1)OCO2)C1CC(=O)N(CCc2ccc(F)cc2)C1 (stereo not given)	1.5	16.3*	-11.9	-48.4	-0.9	-3.5
CC(C)N1C(=O)C(O)(C2COC(C)(C)CC2=O)c2ccccc21 (stereo not given)	-2.1	0.8	10.9	-11.5	.	.
O=C(c1ccc2c(=O)n(C3CCCC3)c(=S)[nH]c2c1)N1CCN(C2CCCCC2)CC1	-1.3	4.2	5.5	-11.6	.	.
Cc1ccc(Cl)cc1-n1c(SCC(=O)NCCC2=CCCCC2)nc2n[nH]c(C)c2c1=N	1.8	3.0	-9.9	5.1	.	.
COc1ccc(S(=O)(=O)N(CC(=O)NCc2ccco2)c2ccccc2OC)cc1	-1.2	17.3*	7.5	2.6	3.3	2.3
CNC(=O)c1cccc(NC(=O)c2ccccc2OCc2ccccc2)c1	1.4	-1.3	-11.2	3.9	.	.
Cc1c(C(=O)Nc2ccc(S(=O)(=O)Nc3ncccn3)cc2)oc2ccc(F)cc12	-4.4	3.1	14.4	-8.4	.	.
CCN(CC)CCCNC(=S)N1CCN(c2nc3ccccc3n2CC)CC1	-0.5	19.2*	2.6	-29.9	1.6	45.6*
Cc1ccc(CN2C(=O)C(CC(C)C)Nc3ncnc(N4CCN(c5ccccc5)CC4)c32)cc1 (stereo not given)	-1.3	4.7	7.6	9.1	.	.
COc1ccc(-n2c(-c3ccc(Cl)cc3)c[nH]c2=S)cc1	-3.4	-10.7	15.5	37.6*	.	.	MOR-DOR inv ag-2=33.4*;HTR5A inv confrm=21.1
CCN(CC)Cc1c(O)ccc2occ(C(=O)c3ccccc3)c12	-2.5	-2.4	12.1	8.2	.	.
COc1ccc2c(c1)C(=O)C1NC(=O)NC(=O)C1(Br)N2 (stereo not given)	-1.1	-5.0	5.4	19.8	.	.
COc1ccc(N2C(=O)CCC(C(=O)O)C2c2ccc(F)cc2)cc1 (stereo not given)	-1.7	16.5*	8.9	-23.0	1.0	3.6
